The values below come from PubChem BioAssay.

A short description of test [1]: stimulators of nuclear beta-catenin in C2C12, primary screen, imaging, WNT3A-conditioned medium, mouse C2C12, NPC library (AID 1117326; in the data active = nuclear beta-catenin stimulation mostly above about 4.2%, no sharp cut-off; inactive = mostly below about 10%). To be noted: stronger effect = higher value.
A short description of test [2]: stimulators of insulin release from INS-1E, primary screen, cell-based, 5 mM glucose, NPC library (AID 1117329;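 active = compound raises insulin release from rat beta cells at 5 mM glucose, no numeric limit stated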). The following applies: rat INS-1E insulin secretion, at 10 µM, stronger effect = higher value.
The nature of test [3]: growth inhibition of GSK3B-pretreated HCT116 cells – cell-based, CellTiter-Glo, 0.2 to 20 µM (AID 1117336;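 active = compounds lowering colon cancer cell viability after pretreatment blocking the GSK3B kinase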). To be noted: HCT116 viability after GSK3B inhibitor, at 20 µM, stronger effect = higher value. In general terms: In ATP-based viability assays light output follows the ATP content of the culture.
Test [4] can be described thus: inhibition of endothelial tube formation, primary screen, imaging, VEGF stimulated, CD31 staining, tube area, NPC library (AID 1117340;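 active = compound that reduces growth-factor-driven endothelial tube area in a mixed cell culture, no cutoff stated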). The following applies: VEGF-stimulated ADSC/ECFC co-culture, at 10 µM, stronger effect = higher value.
Test [5] in a line: glucagon-like peptide 1 release enhancers, primary assay, NCI-H716 cell line, NPC library (AID 1117341;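 active = compound raises GLP1 secretion from the human gut endocrine cells, with no numeric limit stated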). The following applies: NCI-H716 cells, at 10 µM, stronger effect = higher value.
A short description of test [6]: HCT116 colon cancer cell growth inhibition, primary screen, CellTiter-Glo luminescence, NPC library (AID 1117342;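 active = compounds that lower survival of HCT116 colon cancer cells in the luminescence readout, no numeric limit stated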). The following applies: at 20 µM (top of the series).
A short description of test [7]: CellTiter-Glo luminescent readout of SW480 viability loss, NPC library primary (AID 1117343;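 active = compounds that lower viability of the colon cancer cells in the luminescence readout, with no numeric limit stated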). The following applies: CellTiter-Glo luminescence; at 20 µM (top of the series) unless noted.
Test [8] in a line: decreased DLD-1 cellular survival, CellTiter-Glo luminescent readout, NPC compound collection, primary HTS (AID 1117346;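 active = compounds that lower survival of DLD-1 colon cancer cells in the luminescence readout, no cutoff given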). The following applies: DLD-1 viability, CellTiter-Glo luminescence; at 20 µM (top of the series).
Test [9] is described as follows: differential killing of epithelial or mesenchymal cells, primary screen, imaging, PC-3E GFP, TEM4-18 mCherry, co-culture (AID 1345086;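 active = compounds killing one labelled cell type while sparing the other, by normalised counts and ratio limits, not self-fluorescent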;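 as to all read-outs here: cells exposed to compound for 72 h before imaging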;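 as to red/green cell ratio (normalised): normalised mesenchymal count divided by normalised epithelial count so high means epithelial killing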). The following applies: imaging cell counts, at 1 µM; for red/green cell ratio (normalised): actives lie on both sides, counts scaled to control wells, 1 = unselective.
Test [10] is described as follows: sensitizers of A549 cells to miR-34 induction, primary screen, imaging, A549 dox-inducible miR-34, nuclei and caspase counts (AID 1347080). The following applies: A549 miR-34 inducible, Hoechst nuclei count, 48 h.
The target in test [11] is NAD(+) hydrolase SARM1 (Homo sapiens) (UniProt Q6SZW1). Kind of test: SARM1 TIR NADase inhibitors, cell lysate, NAD-Glo luminescence (AID 1508614;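 active = compound whose remaining NAD level is above about 45 nM, limit read from the data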;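 also: higher remaining NAD means stronger inhibition of SARM1 NADase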). To be noted: SAM-TIR HEK293T lysate NADase, at 1 µM, stronger effect = higher value.
Chain of NAD(+) hydrolase SARM1 (Homo sapiens) (Q6SZW1 whole entry, looked up): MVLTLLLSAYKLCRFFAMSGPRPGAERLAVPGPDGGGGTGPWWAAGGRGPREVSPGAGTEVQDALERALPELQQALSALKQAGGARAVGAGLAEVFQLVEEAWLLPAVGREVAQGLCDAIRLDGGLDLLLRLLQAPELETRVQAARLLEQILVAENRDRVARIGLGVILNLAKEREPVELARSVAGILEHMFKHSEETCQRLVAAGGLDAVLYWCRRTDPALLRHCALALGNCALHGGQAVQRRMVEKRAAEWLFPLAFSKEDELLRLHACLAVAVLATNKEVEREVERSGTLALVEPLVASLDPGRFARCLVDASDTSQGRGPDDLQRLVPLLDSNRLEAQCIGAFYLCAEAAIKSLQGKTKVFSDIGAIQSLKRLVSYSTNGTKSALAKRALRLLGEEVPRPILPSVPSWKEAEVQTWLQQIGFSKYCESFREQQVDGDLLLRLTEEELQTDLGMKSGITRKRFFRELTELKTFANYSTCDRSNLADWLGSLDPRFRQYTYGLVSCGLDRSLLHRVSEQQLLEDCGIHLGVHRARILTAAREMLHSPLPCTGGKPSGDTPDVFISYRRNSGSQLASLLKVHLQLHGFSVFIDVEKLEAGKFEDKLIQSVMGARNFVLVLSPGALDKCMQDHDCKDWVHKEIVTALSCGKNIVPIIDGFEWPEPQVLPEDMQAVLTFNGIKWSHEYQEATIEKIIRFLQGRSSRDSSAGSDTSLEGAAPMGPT
Test [12] in a line: liver-stage malaria parasite growth inhibition, primary screen, cell-based, HepG2, luciferase luminescence, HepG2 viability (AID 624349; in the data active = parasite load remaining mostly below about 12%, no sharp cut-off; inactive = mostly above about 10%;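 also: 100% = mean of DMSO negative control wells on the same plate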). The following applies: P. berghei liver stage in HepG2, luciferase luminescence, concentration not given here; parasite load remaining: stronger effect = lower value; viability: measured here: HepG2 viability without parasites.
Test [13] can be described thus: survival rescue of mitochondrial mutant cells in low glucose, primary screen, MELAS cybrids, Rieske KO mouse fibroblasts, CellTiter-Glo (AID 1508586;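 active = mean z-score across replicates of 1.96 or higher in either the MELAS or the Rieske mutant cell line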;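 also: z relative to plate mean and SD of compound and empty wells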).
A short description of test [14]: hESC survival regulators, cell-based (AID 493140; call rule not given here;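 also: cells exposed to compounds for four days before counting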). To be noted: human embryonic stem cell survival screen; stronger effect = higher value.
[15] abbreviates: measured here: epithelial PC-3E GFP cell survival.
The mark [16] stands for this setting: measured here: mesenchymal TEM4-18 mCherry cell survival.
Setting [17] is: stronger effect = lower value, cell number ratio, induced over uninduced.
Setting [18] is: measured here: relative caspase fold change +Dox/-Dox.
Setting [19] is: measured here: total cells with miR-34 induction, stronger effect = lower value.
[20] abbreviates: measured here: total cells without miR-34 induction.
Setting [21] is: MELAS cybrid survival, CellTiter-Glo 48 h, stronger effect = higher value.
Setting [22] is: Rieske KO mouse fibroblast survival, CellTiter-Glo 72 h.

Several values for one entry are separate records, joined by “and”; a condition that tells them apart may be missing. Equal entries are not always repeated. Activity calls are given as the source filed them.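 The calls were made as follows, unless noted: active = compounds whose cell count with miR-34 switched on is under 0.7 times the count with it off; inactive = the rest.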

Consider `CC(C)COC(=O)c1ccc(N)cc1`, for which the nuclear beta-catenin stimulation in test [1] (at 10 µM) was 0.2% (inactive); in test [1] (stimulation, at 2 µM) it was 0.4%. For the same molecule, in [2], the insulin secretion stimulation is -1.9% (inactive). Besides, in test [3], the viability decrease was -5.95% (inactive). For the same molecule, the tube area decrease in test [4] was 0.5% (inactive). Further, the GLP1 secretion stimulation in test [5] is 0.9% (inactive). Also, the inhibition of viability in test [6] was 6.2% (inactive). The viability decrease (inhibition) in test [7] was 61.3% (active); in test [8], 12.5% (inactive). In addition, the red/green cell ratio (normalised) in [9] is 1.09 (inactive). Moreover, the normalised cell number is 0.86 in test [9] (setting [15]) and 0.93 in [9] (setting [16]). The fold change in test [10] (setting [17]) is 0.964 (inactive); in test [10] (setting [18]) it was 0.986. For the same molecule, the figures for the cell count in [10] (setting [19]) and in [10] (setting [20]) were 8750 and 9080, respectively. In addition, the remaining NAD in test [11] is 10 nM (inactive).

A word on the viability: it is a read-out of living cells in per cent, often relative to untreated cells. `CN(C)CC/C=C1\c2ccccc2Sc2ccc(Cl)cc21`: the parasite load remaining in test [12] was 79% (inactive) and 61.2% (inactive) and 17.9% (inactive). Also, the viability in test [12] is 83.4% and 97.6% and 84.5%. Moreover, the nuclear beta-catenin stimulation is 1.8% (inactive) in [1] (at 10 µM) and 0.5% in [1] (stimulation, at 2 µM). In test [2], the insulin secretion stimulation is 20.8% (active). Also, the viability decrease in test [3] was 51.1% (active). The tube area decrease in test [4] was 42.6% (active). Also, in test [5], the GLP1 secretion stimulation is 15.7% (inactive). Further, in test [6], the inhibition of viability is 94.8% (active). In addition, the viability decrease (inhibition) in test [7] is 127% (active); in test [8], 98.6% (active). Besides, the red/green cell ratio (normalised) in test [9] was 1.04 (inactive). Besides, the normalised cell number stood at 1.11 in test [9] (setting [15]) and 1.16 in test [9] (setting [16]). Also, the fold change in [10] (setting [17]) was 0.848 (inactive) and 0.855 (inactive); in [10] (setting [18]), 1.41 and 2.28. Further, the cell count in test [10] (setting [19]) is 6900 and 9070; in [10] (setting [20]), 8140 and 10600. In addition, the z-score in [13] (setting [21]) is 0.287 (inactive); in test [13] (setting [22]) it was 0.968.

In the case of `CCOc1ccc(NC(=O)CC(C)O)cc1` (stereo not drawn), the nuclear beta-catenin stimulation in test [1] (at 10 µM) was -2.6% (inactive); in test [1] (stimulation, at 2 µM), 0.2%. The insulin secretion stimulation in [2] was 0.2% (inactive). Besides, the viability decrease in test [3] is -0.1% (inactive). The tube area decrease in [4] was 4.3% (inactive). Moreover, the GLP1 secretion stimulation in test [5] is -3.3% (inactive). In addition, in test [6], the inhibition of viability was 1.4% (inactive). In addition, the values for the viability decrease (inhibition) in test [7] and in test [8] were -2.6% (active) and -15.7% (inactive), respectively. Besides, the red/green cell ratio (normalised) in test [9] is 1.16 (inactive). The results for the normalised cell number in test [9] (setting [15]) and in test [9] (setting [16]) were 0.83 and 0.96, respectively. The fold change is 0.956 (inactive) in test [10] (setting [17]) and 0.822 in test [10] (setting [18]). Besides, the figures for the cell count in test [10] (setting [19]) and in test [10] (setting [20]) were 9180 and 9600, respectively. Moreover, the remaining NAD in test [11] is 10 nM (inactive).

For the molecule `CN1C(=O)CC(C)(c2ccccc2)C1=O` (stereo not drawn), the nuclear beta-catenin stimulation was 2.5% (inactive) in test [1] (at 10 µM) and 2% in [1] (stimulation, at 2 µM). In test [2], the insulin secretion stimulation is -0.7% (inactive). In addition, the viability decrease in [3] is -2.5% (inactive). The tube area decrease in test [4] is -16.2% (inactive). For the same molecule, the GLP1 secretion stimulation in test [5] is 2.6% (inactive). The inhibition of viability in test [6] was 8.7% (inactive). The results for the viability decrease (inhibition) in test [7] and in test [8] were 19.6% (inactive) and -5.25% (inactive), respectively. Besides, the red/green cell ratio (normalised) in [9] was 1.03 (inactive). Moreover, the normalised cell number in test [9] (setting [15]) amounted to 0.99; in [9] (setting [16]), 1.02. In addition, the fold change in [10] (setting [17]) was 0.901 (inactive); in test [10] (setting [18]) it was 0.963. In addition, the cell count in [10] (setting [19]) was 8480; in test [10] (setting [20]) it was 9410. Also, the remaining NAD in [11] was 10 nM (inactive).

Regarding `CCCNC(C)(C)COC(=O)c1ccccc1`, the survival in test [14] was 15.2 (inactive). The parasite load remaining in test [12] was 69.3% (inactive). The same molecule returned a viability in test [12] of 69.4%. Besides, the nuclear beta-catenin stimulation in [1] (at 10 µM) is 0.1% (inactive); in test [1] (stimulation, at 2 µM), 0.2%. Besides, the insulin secretion stimulation in test [2] was 4.2% (inactive). In test [3], the viability decrease was 0.2% (inactive). In addition, the tube area decrease in [4] is 6.5% (inactive). The GLP1 secretion stimulation in [5] is 4% (inactive). Further, the inhibition of viability in [6] was -3.5% (inactive). Further, the viability decrease (inhibition) is 42.3% (inactive) in test [7] and 25.6% (inactive) in test [8]. Moreover, the red/green cell ratio (normalised) in test [9] was 1.13 (inactive). Moreover, the normalised cell number turned out to be 1.15 in test [9] (setting [15]) and 1.29 in [9] (setting [16]). Also, the results for the fold change in test [10] (setting [17]) and in test [10] (setting [18]) were 0.976 (inactive) and 0.64, respectively. Moreover, the cell count stood at 9410 in test [10] (setting [19]) and 9640 in test [10] (setting [20]). In addition, the z-score in [13] (setting [21]) is -0.122 (inactive); in test [13] (setting [22]) it was -0.0308. In addition, in test [11], the remaining NAD is 10 nM (inactive).
